Screens from PubChem.
Eya2 inh: Eya2 (human) phosphatase inhibition | O00167 | recombinant Eya2, OMFP fluorescence dephosphorylation (OMFP is methylfluorescein phosphate) | Potency, µM (doses to about 76.9 µM), actives largely listed as inhibitors | 330,000 compounds, 0.006% hits
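Eya2 (0.2 uM) preincubated 10 min at ambient with compound, then OMFP substrate added at 50 uM; 10 min reaction in 50 mM HEPES pH 7.5, 50 mM NaCl, 5 uM MgCl2, 0.05% BSA, 1 mM DTT. Fluorescence read at Ex 485/Em 525 nm.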
RGS4 inh: inhibitors of human regulator of G protein signaling 4; P49798; Transcreener GDP fluorescence polarization, RGS4-accelerated GTP hydrolysis; Potency, µM (titrated, usually from 114 µM), most hits filed as inhibitors; 390,000 compounds, 0.039% hits; AID 504845; note: nearly all actives have a fitted effect of over 75% in size
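MLSMR compounds (23 nl, pin-transferred) preincubated 10 min at room temperature with a 500nM (2x) first reagent, then RGS4 at 900nM (2x) plus Transcreener GDP mix added; fluorescence polarization (620/688 nm) read before and after 90 min at 30 °C.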
mIDH1 inhibitor: inhibitors of human mutant IDH1 R132H. IDH1-R132H enzyme, NADPH consumption, diaphorase/resazurin fluorescence. 390,000 compounds, 0.093% hits. Potency, µM (titrated, usually from 76.6 µM), actives largely listed as inhibitors. O75874; note: nearly all actives have a fitted effect of over 65% in size
Target sequence (O75874 whole entry R132H, stated change not applied): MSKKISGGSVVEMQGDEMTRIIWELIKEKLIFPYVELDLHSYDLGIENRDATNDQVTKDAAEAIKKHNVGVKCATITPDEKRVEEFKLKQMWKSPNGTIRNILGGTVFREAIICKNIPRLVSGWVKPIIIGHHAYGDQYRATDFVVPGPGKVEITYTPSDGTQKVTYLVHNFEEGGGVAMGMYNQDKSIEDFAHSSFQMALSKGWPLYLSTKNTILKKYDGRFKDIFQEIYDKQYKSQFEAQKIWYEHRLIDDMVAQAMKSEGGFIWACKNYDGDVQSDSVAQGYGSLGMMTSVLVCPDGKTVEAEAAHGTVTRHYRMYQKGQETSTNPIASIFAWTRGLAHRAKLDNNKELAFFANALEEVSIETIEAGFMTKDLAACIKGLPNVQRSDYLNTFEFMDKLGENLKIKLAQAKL
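IDH1-R132H (0.5 ug/mL) preincubated 30 min with compound, then NADPH (0.016 mM) and alpha-KG (2 mM) added; 80 min at RT, pH 7.5. Remaining NADPH coupled via diaphorase/resazurin to fluorescence (540/590 nm); concentration-response curves normalized to no-enzyme control.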
TrxR1 substrate: substrates of rat thioredoxin reductase 1; purified TrxR1 substrate turnover, NADPH consumption readout; Potency, µM (doses to about 114 µM); 390,000 compounds, 0.01% hits; AID 588456; note: nearly all actives have a fitted effect of over 50% in size
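Rat TrxR1, dispensed at 90 nM, was prereduced with 400 uM NADPH (final) for 5 min at ~22 deg C, then incubated with compound 15 min before 400 uM selenite. A first-read NADPH fluorescence drop versus no-compound background flagged substrates.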
TrxR1 inh: inhibitors of rat thioredoxin reductase 1. O89049. 390,000 compounds, 1% hits. recombinant rTrxR1, NADPH fluorescence consumption, selenite substrate. Potency, µM (highest dose often 114 µM), usual class: inhibitors; note: nearly all actives have a fitted effect of over 65% in size
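Rat TrxR1 (90 nM in the dispensed reagent) was pre-reduced with 400 uM NADPH for 5 min at room temperature, then incubated with compound for 15 min. After 400 uM selenite was added, NADPH fluorescence (Ex 340/Em 450 nm) was followed for 8 min.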
A number is an active result; n = inactive; u = inconclusive; x = no result shown; [ ] = remark or other dose. Only some compounds are listed: those with a hit (about 1.1% of all), similar ones and a draw of the others. Calls come from the whole dose curve; as a rule, active = well fitted curve in the direction sought with a large enough effect; inconclusive = small, poorly fitted or top-dose-only effect, or another doubt; inactive = no such curve, though single readings can be large; an effect the other way counts as inactive or inconclusive.

SMILES	Eya2 inh	RGS4 inh	mIDH1 inhibitor	TrxR1 substrate	TrxR1 inh
O=C(CS(=O)c1ccccc1[N+](=O)[O-])Oc1ccc(Br)cc1 (stereo unspecified)	u	n	n	n	u
Cc1ccc(O)c(NC(=O)CCS(=O)(=O)c2nc(-c3cccs3)cc(C(F)(F)F)n2)c1	x	n	n	n	20µM
O=C(CSc1nnc(-c2ccc(F)cc2)o1)NC1CCCC1	n	n	n	n	n
O=[N+]([O-])c1cc(C(F)(F)F)cc([N+](=O)[O-])c1NCCNC(=S)Nc1ccc(Cl)c(Cl)c1	n	n	n	n	n
CC(=O)N1CCN(/[N+]([O-])=N/Oc2ccc([N+](=O)[O-])cc2[N+](=O)[O-])CC1	x	x	x	n	10µM
N#CCCN(C(=O)CCl)c1cccc(Cl)c1	n	n	n	n	8.9µM
O=C(CCNc1ccccc1)c1cccc([N+](=O)[O-])c1	n	n	n	n	1.6µM
CC(=O)/C=C/n1c(=S)oc2ccccc21	n	n	n	n	3.2µM
Cc1cccc(N2CCN(Cc3cnc(Cl)s3)CC2C)c1 (stereo unspecified)	n	n	n	n	n
CC1=C(c2ccc(Cl)cc2)[N+](=O)C(C)(C)N1[O-]	n	n	n	n	n
O=C(C=Cc1ccccc1)c1cccs1	x	n	n	n	71µM
Cc1c(C(=O)N2CCN(c3ccc(F)cc3)CC2)sc2ncnc(N3CCN(c4ccccn4)CC3)c12	n	n	n	n	n
O=C(CC1SC(=O)N(c2ccccc2)C1=O)Nc1ccccc1 (stereo unspecified)	n	u	n	n	n
CC(C)(C)OC(=O)N1CCN(/[N+]([O-])=N/Oc2ccc([N+](=O)[O-])cc2[N+](=O)[O-])CC1	x	x	x	n	u
O=C(Nc1cccnc1)c1ccc(S(=O)(=O)c2ccc(Cl)cc2)cc1	n	n	n	n	n
COc1ccc(OC)c(NC(=O)CSc2ccc(-c3ccco3)nn2)c1	n	u	n	n	4µM
N#C/C(=C\c1ccc([N+](=O)[O-])o1)c1nc2ccccc2[nH]1	n	n	n	n	2.82µM
COc1ccc(C2NC(=O)NC(O)(C(F)(F)F)C2C(=O)c2ccccc2)cc1OC (stereo unspecified)	n	n	n	n	28µM
CCOc1ccc(OCCC(=O)OCC(=O)NNC(=O)c2ccccc2)cc1	n	n	n	n	n
O=C(CC1Sc2ncnn2C1=O)Nc1ccccc1 (stereo unspecified)	n	n	n	n	4.5µM
O=C(Nc1ccc(-c2nc3ncccc3o2)cc1)c1ccco1	n	n	n	n	40µM
CCOc1cc(C2NC(=O)NC(O)(C(F)(F)F)C2C(=O)c2ccccc2)ccc1OC (stereo unspecified)	n	n	n	n	n
O=C(/C=C/c1ccccc1Cl)c1ccc(O)cc1	n	n	n	n	n
CN1CCN(C(c2ccc(C(F)(F)F)cc2)c2ccc3cccnc3c2O)CC1 (stereo unspecified)	n	u	n	n	6.3µM
O=C(O)COc1ccc2c(c1)O/C(=C\c1ccco1)C2=O	n	n	n	n	45µM
SMILES	Eya2 inh	RGS4 inh	mIDH1 inhibitor	TrxR1 substrate	TrxR1 inh
Cn1c(=S)oc2ccccc21	n	n	n	n	n
Cc1ccc(S(=O)(=O)Oc2ccc(/C=C3\C(=N)N4N=C(S(C)(=O)=O)SC4=NC3=O)cc2)cc1	n	u	n	n	u
Cc1ccc(OCC(=O)N/N=C/C=C/c2ccco2)cc1C	n	u	n	n	40µM
COc1ccc(CN2C(=O)c3cccnc3C2Nc2ccc(C)cc2)cc1 (stereo unspecified)	n	n	n	n	n
Cc1ccc(CN2CCC(n3nccc3NC(=O)C3CCOC3)CC2)cc1 (stereo unspecified)	n	n	n	n	n
COC(=O)c1c(C)cc(C)n2c1nc1ccccc12	n	n	n	n	n
COc1ccc(C2NC(Cc3ccccc3)(C(=O)O)C3C(=O)N(c4ccccc4OC)C(=O)C23)cc1 (stereo unspecified)	n	n	n	n	56µM
CC(CC(=O)N1CCN(C(=O)c2ccccc2)CC1)c1ccccc1 (stereo unspecified)	n	n	n	n	n
O=C(CCNS(=O)(=O)c1cccc(Cl)c1)OCC(=O)N1CCN(C(=O)c2ccco2)CC1	n	n	n	n	50µM
N#Cc1ccc(/C=C/C(=O)c2cccnc2)cc1	n	n	n	n	22.4µM
Cc1noc(C)c1COc1ccccc1C(=O)N1CCN(S(=O)(=O)c2ccc(F)c(F)c2)CC1	x	n	n	n	n
